An excerpt weighted towards active compounds, which were near 7.9% of everything screened.
HCMV inh: qHTS Assay for inhibitors of the human cytomegalovirus (HCMV); activity change, negative = inhibition, % at 57.5 µM; HFF cells, HCMV-luciferase reporter, 72 h; hits give low values; 410,000 compounds, 4.5% hits; in the data active means activity change below about -60%; inconclusive means no clear call, values can overlap the other calls; inactive means above about -39%
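Inhibition of viral replication was scored as loss of reporter luminescence in HFFs infected with HCMV-luciferase (MOI 1 PFU/cell) for 72 h; compounds tested at 2 doses, normalized to buffer and Salinomycin controls.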
FMDV inh: High Throughput Screening for Foot and Mouth Disease Virus Antivirals; AID 1159524, 2015; 410,000 compounds, 1.2% hits; Potency, µM (top dose mostly 57.9 µM), for the others: top-dose activity change, negative = inhibition, actives largely listed as inhibitors; FMDV antiviral cell-based qHTS; calls by dose curve; tested in HEK293T cells; further: read-out not given here; potency means the concentration at half of the fitted maximal effect; nearly all actives have a fitted effect of over 45% in size
LASV entry inh: qHTS for Inhibitors of binding or entry into cells for Lassa Virus; Lassa virus pseudotype entry inhibition, cell reporter; Potency, µM (series often up to 37.9 µM), inactives show at the top dose activity change, negative = inhibition, usual class: inhibitors; 300,000 compounds, 1.2% hits; AID 540256, 2011; calls by dose curve; tested in HEK293 cells; further: potency means the concentration at half of the fitted maximal effect; nearly all actives have a fitted effect of over 50% in size
HCV inhibitor: qHTS Assay for Inhibitors of Hepatitis C Virus (HCV); Potency, µM (top dose mostly 41.8 µM), without a hit: top-dose activity change, negative = inhibition, hits mostly inhibitors; 340,000 compounds, 3.4% hits; Huh7.5.1 HCVcc-Cre infection, luciferase reporter, 44 h; active means well fitted inhibition curve with a large enough effect; inconclusive means small, poorly fitted or top-dose-only effect, or another doubt; inactive means no such curve, though single readings can be large or run the other way; further: potency means the concentration at half of the fitted maximal effect
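Antiviral activity was scored by luciferase reporter output from cells infected with HCVcc-Cre (~0.5 moi) in presence of compound, 44 h infection period, cells seeded 1,000/well 4 h prior.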
MARV entry inh: qHTS for inhibitors of binding or entry into cells for Marburg Virus | 300,000 compounds, 1.8% hits | AID 540276, 2011 | Marburg virus pseudotyped entry inhibition, cell reporter | Potency, µM (titrated, usually from 37.8 µM), without a hit: at the highest dose activity change, negative = inhibition, usual class: inhibitors; calls by dose curve; tested in HEK293 cells; further: potency means the concentration at half of the fitted maximal effect
Numbers without * were called inactive; ? = inconclusive; nt = not tested or not shown; [ ] = remark or other dose. On the % scale 0 is the no-effect control and ±100 the full control effect.

SMILES | HCMV inh | FMDV inh | LASV entry inh | HCV inhibitor | MARV entry inh
COC(=O)c1cccc(CN2C(=O)C(C)Sc3cc(Cl)ccc32)c1 (stereo not drawn) | 94.0 | 16.6% | nt | nt | nt
COC(=O)c1ccccc1S(=O)(=O)N1CCC(C(=O)N2CCC2)CC1 | -16.6 | 0.9% | nt | 3.7% | nt
O=C(Nc1nnc(-c2ccncc2)o1)c1ccc2ccccc2c1 | -94.5* | -5.5% | -23.5%[46.1 µM] | 9.7% | 8.7%[46.1 µM]
O=C(Nc1cccc([N+](=O)[O-])c1)c1ccc2c(c1)OCCO2 | -107.1* | -16.4% | ? | -21.4% | ?
Cc1ccc(OCC(=O)c2cc(C)n(Cc3cccs3)c2C)c([N+](=O)[O-])n1 | -94.1* | 17.8µM* | ? | ? | ?
Clc1ccc(CSc2nc(NCCc3ccccc3)c3ccccc3n2)cc1 | -10.9 | ? | 28.9%[46.1 µM] | nt | nt
C=C1C[C@H]2[C@@H]3CCc4cc(OC)ccc4[C@H]3CC[C@]12C | -69.4* | -1.4% | nt | 7.9% | nt
CN(C)CC(=O)N[C@@H]1CC[C@@H](CC(=O)NCCN2CCCCC2)O[C@@H]1CO | -100.1* | -18.0% | nt | nt | nt
Cc1ccc(Cn2c(CN(C)Cc3ccccc3)nc3c2c(=O)n(C)c(=O)n3C)cc1 | 76.3 | ? | ? | ? | -21.7%
COc1ccccc1C(=O)Nc1ccnn1C1CCN(C(=O)c2ccoc2C)CC1 | -62.8* | 5.7% | 9.1%[46.1 µM] | 6.4% | -3.9%[46.1 µM]
O=C1CC(=O)OC(c2ccc([N+](=O)[O-])cc2)O1 | nt | 10µM* | nt | nt | nt
O=C1CCC[C@H]2[C@@H](Cc3ccccc3)[C@@H](NS(=O)(=O)c3ccccc3)CC[C@]23CCCN13 | -20.9 | nt | nt | nt | nt
C/C(=N\NC(=O)c1ccccc1F)c1ccc2c(c1)Nc1ccccc1S2 | -69.2* | ? | ? | ? | ?
CCCOc1ccc(C(=O)Nc2cccnc2)cc1 | 54.9 | 56.2% | nt | -12.5% | nt
Cc1cc(C(=O)CSc2nnnn2C)c(C)n1CCc1ccc(F)cc1 | 25.4 | 0.3% | 7.9% | 6.6% | 1.6%
CC(=O)CC1c2ccccc2C=C(c2ccsc2)N1c1ccc(-c2cccs2)cc1 (stereo not drawn) | -77.8* | -12.2% | nt | nt | nt
N=C(N)SCc1ccccc1Cl | -23.8 | ? | -8.0% | -27.2% | 8.2µM*
NC1=NC[C@H](c2ccccc2)N1CCc1cc(C(F)(F)F)cc(C(F)(F)F)c1 | -70.7* | ? | nt | ? | nt
CCOC(=O)c1c(-c2ccccc2)oc2ccc(OCC(=O)NNC(=O)CCC(=O)O)cc12 | -23.0 | -1.1% | nt | 5.3% | nt
CN1CCCCC1C(=O)N1CCC(Oc2cccc(CN3CCN(c4ccccn4)CC3)c2)CC1 (stereo not drawn) | nt | -7.0% | nt | nt | nt
Oc1c(CN2CCCCC2)ccc2cccnc12 | -73.5* | -25.6% | -15.2%[46.1 µM] | 10µM* | ?
Cc1cc(C)c2cc(CN(CCO)C(=O)Nc3ccc(Cl)cc3)c(=O)[nH]c2c1 | 3.2 | ? | ? | -24.2% | 11.2µM*
COc1ccc(Nc2nc(N3CCCCC3)nc3ccccc23)c(OC)c1 | -13.0 | -4.9% | -19.6% | ? | ?
CC(CCN1CCCc2nc(C)c(C)cc21)=NOC[C@@H](C)[C@H](OCc1ccccc1)C(C)C | nt | nt | nt | nt | -23.6%[14.2 µM]
CC(=O)NCCNc1nc(-c2c(C)noc2C)nc2ccccc12 | nt | -12.4% | nt | nt | nt
COC(=O)[C@@H]1CC[C@H](C)[C@@H](c2ccc(C)cc2)N1C(=O)c1ccc(/C=N\OC[C@@H]2O[C@H](c3ccccc3)C=C[C@@H]2Oc2ccc(OC)cc2)cc1 | nt | nt | nt | nt | -6.6%[14.2 µM]
Nc1nc(-c2ccccc2)ns1 | 30.4 | 18.7% | 2.8% | 16.0% | -0.3%
COc1ccc(OC)c(/C=N/NC(=O)c2cc3c(OC)cccc3[nH]2)c1 | -16.9 | -27.0% | 2.6% | ? | 10µM*
O=C(O)c1cccc(N2C(=O)C3C4C=CC(C4=C(c4ccccc4)c4ccccc4)C3C2=O)c1 (stereo not drawn) | -5.9 | -10.9% | 6.3% | 14.2% | -14.1%[46.1 µM]
CN(C)c1ccc(Cc2cc3c(O)ccc(O)c3cc(Cc3ccc(N(C)C)cc3)c2=O)cc1 | -10.8 | -19.9% | -28.4% | 11.2µM* | ?

Screening data as filed in PubChem.
